Reference: PubChem BioAssay (NCI)
Compounds without any hit were thinned out: in the full panel of roughly 83,000, 20% have a hit.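 Each cell line was grown in a 96-well plate and treated with one concentration of compound for 48 hours. Values below 10 were considered active.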 Values without a mark were called inactive. Active and inactive are the calls of the source.

Experiments:
Assay in all cases: NCI-60 one-dose screen, 48 h (100 = growth as untreated, 0 = no growth, -100 = all killed)
Details in all cases: 10 µM unless noted
HCT-15 colon = test system: HCT-15 colon
HT29 colon = test system: HT29 colon
SNB-75 CNS = test system: SNB-75 CNS
SNB-19 CNS = test system: SNB-19 CNS
PC-3 prostate = test system: PC-3 prostate
SK-MEL-5 melanoma = test system: SK-MEL-5 melanoma
UACC-62 melanoma = test system: UACC-62 melanoma
LOX IMVI melanoma = test system: LOX IMVI melanoma
SK-MEL-28 melanoma = test system: SK-MEL-28 melanoma
SK-MEL-2 melanoma = test system: SK-MEL-2 melanoma
EKVX NSCLC = test system: EKVX NSCLC
SN12C renal = test system: SN12C renal
UO-31 renal = test system: UO-31 renal
TK-10 renal = test system: TK-10 renal
ACHN renal = test system: ACHN renal
CAKI-1 renal = test system: CAKI-1 renal
A498 renal = test system: A498 renal
CCRF-CEM leukemia = test system: CCRF-CEM leukemia
MOLT-4 leukemia = test system: MOLT-4 leukemia
U251 CNS = test system: U251 CNS

Row | SMILES | growth (HCT-15 colon) | growth (HT29 colon) | growth (SNB-75 CNS) | growth (SNB-19 CNS) | growth (PC-3 prostate) | growth (SK-MEL-5 melanoma) | growth (UACC-62 melanoma) | growth (LOX IMVI melanoma) | growth (SK-MEL-28 melanoma) | growth (SK-MEL-2 melanoma) | growth (EKVX NSCLC) | growth (SN12C renal) | growth (UO-31 renal) | growth (TK-10 renal) | growth (ACHN renal) | growth (CAKI-1 renal) | growth (A498 renal) | growth (CCRF-CEM leukemia) | growth (MOLT-4 leukemia) | growth (U251 CNS)
1 | OC(c1cccc(C(F)(F)F)c1)c1cnccc1NC1CCCCC1 (stereo unspecified) | 81.3% | 37.9% | 72.1% | 89.3% | 69.4% | 69.6% | 74% | 82.4% | 98.4% | 92.6% | 77.6% | 73.5% | 52.2% | 82.7% | 87.2% | 69.5% | 77.4% | 62% | 71.6% | 
2 | N#CC(C(=O)/C(=N/NC(=O)c1ccccc1O)C(C#N)c1ccccc1)c1ccccc1 (stereo unspecified) | 43.1% |  | 18% | 33.2% | 55.2% | 81.7% | 21.7% | 44.7% | 83.7% | 68.6% | 76.7% | 52.5% | 29.4% | 69.7% | 31% | 82.5% | 30.9% |  |  | 6.45% (active)
3 | O=C1Nc2ccccc2/C1=C\c1c(-c2ccccc2)nc2ccccn12 | 29.3% | 21.8% | 38.5% | 55.8% | 49.9% | 17.3% | 33.4% | 37.1% | 58.6% | 52.5% | 53.1% | 46.1% | 48.2% | 84.4% | 40.9% | 39.2% | 28.6% | 37.9% | 9.8% (active) | 
4 | CCN1C(=O)/C(=C/C(=O)OC)S/C1=N\NC(=O)c1cc2ccc1/C=C\c1ccc(cc1)/C=C\2 | 68.4% | 45.2% | 78.8% | 85.6% | 56.7% | 92.5% | 78.6% | 73.5% | 100% | 94.2% | 93.6% | 95% | 79% | 93.5% | 93.4% | 89.5% |  | 33.9% | 37.2% | 
5 | C=C(C)[C@@H]1CC[C@]2(C(=O)N3CCN(C)CC3)CC[C@]3(C)[C@H](CC[C@@H]4[C@@]5(C)CC[C@H](OCCC#N)C(C)(C)[C@@H]5CC[C@]43C)[C@@H]12 | 90.6% | 27.6% | 99.5% | 95.9% | 72.2% | 94.8% | 110% | 53.5% |  | 97.7% | 101% | 90.7% | 81.8% | 106% | 103% | 99.8% |  | 23% | 59.7% | 
6 | CNC(=O)c1cccc(Cn2nc(C)c(NC(=O)c3ccc(COc4ccc(C(F)(F)F)cc4C)cc3)c2C)c1 | 55% | 44.4% | 82.2% | 46.8% | 40.1% | -16.8% (active) | 57% | 58% | 63.9% | 48.9% | 34% | 56.6% | 47.3% | 55.5% | 47.2% | 47% |  | 54.4% | 18% | 
7 | COc1cc2c(=O)n(CCN)c3c4cc5c(cc4ccc3c2cc1OC)OCO5 | -75.5% (active) | -89.8% (active) | 43.7% | -67.1% (active) | -60.1% (active) | -78.8% (active) | -12.5% (active) | -76.7% (active) | -71.2% (active) | 47.2% | 52.7% | -69.3% (active) | -84.8% (active) | 42.7% | -10.5% (active) | 18.6% |  | -19% (active) | -26% (active) | 
8 | COc1cc(/C(C)=C(\c2ccc(Cl)cc2)c2ccc(OCCN(C)C)cc2)ccc1F | 18.1% | 5.91% (active) | 65.4% | 87.7% | 58.1% | 44.2% | 50.3% | 38.3% | 64.5% | 104% | 81.2% | 73.8% | 47.5% | 72.1% | 87.4% | 62.7% |  | 49.5% | 42.4% | 
9 | Cc1c2cc[nH]c(=O)c2c(C)c2c1[nH]c1cc(OCCN3CCN(C)CC3)ccc12 | 10.1% | -7.17% (active) | 7.53% (active) | 12.9% | 7.38% (active) | 11.9% |  | -62.3% (active) |  | -13.1% (active) | -2.81% (active) | 21% | 2.27% (active) | 27.5% | -17.5% (active) | 43.7% | -29.1% (active) | 13.9% |  | 
10 | COC(=O)N[C@H]1CCc2c(Cl)c(OC)c(OC)c(OC)c2-c2ccc(SC)c(=O)cc21 | 9.73% (active) | 13% | 28% | 26.3% | 21.1% | -37.4% (active) | 36.9% | 13.3% | 60.8% | 42.4% | 47.8% | 21.1% | 22.7% | 45.9% | 30.9% | 15.1% |  | 1.53% (active) | 3.99% (active) | 
11 | CC1=CCC(OC(=O)C(C)(O)CCC(O)(C(=O)OC2(C)C=CC(O)(C(C)C)CC2)C(C)C)(C(C)C)CC1 (stereo unspecified) | 103% | 104% | 92.5% | 102% | 113% | 101% | 98.1% | 101% | 114% | 108% | 99% | 98.9% | 88.6% | 95.6% | 111% | 95% |  | 102% | 109% | 
12 | CCCCCCNC(=O)Oc1ccc(/C(=C(\C)c2ccccc2)c2ccc(OCCN3CCCCC3)cc2)cc1 | 8.13% (active) |  | 92.5% | 74.6% | 47.9% | 71.2% | 5.21% (active) | 53.9% | 48.8% | 75.3% | 77.7% |  | 39.4% | 83.3% | 90.2% | 44.8% |  | 60.7% | 43.7% | 50.1%
13 | COc1cc(F)c(/C=C/c2cc(/C=C/c3cc(OC)c(OC)cc3F)on2)cc1OC | 82.1% |  | 98.2% | 76.8% | 74% | 91.9% | 66.1% | 81.9% | 82.7% | 76.3% | 102% | 91.6% | 91.2% | 100% | 80% | 90.1% |  | 91.9% | 91.1% | 
14 | CCOC(=O)c1cc(C(=O)c2ccc(OC)c(OC)c2)n2ccc(/C=C/c3cc[n+](CC(=O)c4ccc(OC)c(OC)c4)cc3)cc12 | 104% |  | 79.4% | 90.6% | 92.8% | 98% | 96.6% | 87.7% | 104% | 112% | 99.6% | 86.8% | 82.7% | 113% | 96.3% | 96.2% | 95.6% | 85.7% | 93.7% | 95.5%
15 | Cc1nn(-c2ccccc2)c(Cl)c1/C=C/C(=O)c1ccc(F)cc1 | 73.9% |  | 97.9% | 87% | 78.7% | 91.7% | 65.2% | 76.5% | 105% | 92.8% | 93.1% | 88.9% | 79.1% | 101% | 97.5% | 95.9% | 81.5% | 4.52% (active) | 20.7% | 75.9%
16 | C=C(C)[C@@H]1CC[C@]2(C(=O)N3CCN(C)CC3)CC[C@]3(C)[C@H](CC[C@@H]4[C@@]5(C)CC[C@H](O)C(C)(C)[C@@H]5CC[C@]43C)[C@@H]12 | -83.9% (active) |  | -93.2% (active) | -52% (active) | -70.7% (active) | -67.7% (active) | -82.9% (active) | -80.9% (active) | -85.1% (active) | 61.8% | 92.5% |  | -86.1% (active) | -93.3% (active) | -92% (active) | -84% (active) | 98.7% | -36.6% (active) | -35.7% (active) | -84.8% (active)
